Bioassay records: PubChem BioAssay, National Center for Advancing Translational Sciences (NCATS)
DT40 TDP1 no CPT = qHTS for Inhibitors of human tyrosyl-DNA phosphodiesterase 1 (TDP1): qHTS in cells in absence of CPT. DT40 Tdp1-/- hTDP1 cells, no CPT, ATP luminescence, 48 h. Potency, µM (titrated, usually from 46.2 µM), for inactives: at the top dose activity change, negative = growth inhibition, most hits filed as inhibitors. 15% of 420,000 active. AID 686978, 2013; also: potency is read from the fitted curve at half-maximal effect; % is scaled to controls: 0 for no effect and ±100 for the full control effect; nearly all actives have a fitted effect of over 55% in size
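Compound effects on proliferation are scored in DT40 Tdp1-/-;hTDP1 cells in the absence of CPT. ATP levels (CellTiter-Glo luminescence) are recorded after a ≥48 hr, 37 °C incubation.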
TDP1 inh = inhibitors of human tyrosyl-DNA phosphodiesterase TDP1; Q9NUW8; 0.28% of 350,000 active; recombinant TDP1, AlphaScreen DNA substrate cleavage; Potency, µM (series often up to 130 µM), inactives show top-dose activity change, negative = inhibition, most hits filed as inhibitors; AID 485290; also: potency is read from the fitted curve at half-maximal effect; % is scaled to controls: 0 for no effect and ±100 for the full control effect; nearly all actives have a fitted effect of over 40% in size
Target sequence (Q9NUW8 whole entry, looked up): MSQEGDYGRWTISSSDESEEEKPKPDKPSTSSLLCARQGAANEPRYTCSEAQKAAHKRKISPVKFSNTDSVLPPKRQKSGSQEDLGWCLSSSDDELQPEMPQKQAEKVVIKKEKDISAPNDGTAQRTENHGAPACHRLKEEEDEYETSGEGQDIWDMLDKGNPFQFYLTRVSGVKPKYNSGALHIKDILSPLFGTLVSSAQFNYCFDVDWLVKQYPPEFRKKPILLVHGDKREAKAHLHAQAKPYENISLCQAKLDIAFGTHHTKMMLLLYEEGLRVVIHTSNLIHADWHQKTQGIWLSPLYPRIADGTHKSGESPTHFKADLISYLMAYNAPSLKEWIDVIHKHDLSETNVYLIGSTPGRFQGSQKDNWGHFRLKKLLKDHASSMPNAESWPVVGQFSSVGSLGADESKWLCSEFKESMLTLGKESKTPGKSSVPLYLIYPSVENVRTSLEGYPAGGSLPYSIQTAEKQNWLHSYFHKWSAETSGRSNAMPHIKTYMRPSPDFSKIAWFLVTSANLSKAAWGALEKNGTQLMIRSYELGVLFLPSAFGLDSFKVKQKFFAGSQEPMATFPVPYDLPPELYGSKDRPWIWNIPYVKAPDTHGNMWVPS
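Compounds were preincubated with Tdp1 (1 nM final) for 15 min at room temperature before substrate (15 nM final) started a 5 min reaction; beads (10 ug/ml final) were then added for 10 min before AlphaScreen detection.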
TDP1 cell CPT = growth inhibition of DT40 Tdp1-/-;hTDP1 cells with camptothecin (screen for TDP1 inhibitors); chicken DT40 Tdp1-/-;hTDP1 cells + 20 nM CPT, ATP luminescence, 48 h; Potency, µM (top dose mostly 46.2 µM), without a hit: at the top dose activity change, negative = growth inhibition, usual class: inhibitors; 12% of 420,000 active; AID 686979; also: potency is read from the fitted curve at half-maximal effect; % is scaled to controls: 0 for no effect and ±100 for the full control effect; nearly all actives have a fitted effect of over 55% in size
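Chicken DT40 Tdp1-/- cells stably complemented with human TDP1 were seeded at 400 cells/well in medium containing 20 nM camptothecin, exposed to pin-transferred compounds, and grown at 37 °C for at least 48 hr. Viability was read as ATP luminescence.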
TGFb inhibitor = inhibitors of TGF-b signaling; Potency, µM (doses to about 46.1 µM), inactives show top-dose activity, negative = inhibition, hits mostly inhibitors; 1.2% of 410,000 active; HepG2 CAGA-GFP TGF-b/SMAD3 reporter, GFP fluorescence, 18 h; TGF-beta stimulated, 500 pg/mL final; also: potency is read from the fitted curve at half-maximal effect; % is scaled to controls: 0 for no effect and ±100 for the full control effect; nearly all actives have a fitted effect of over 65% in size
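Smad-responsive CAGA-GFP expression was quantified in HEPG2 cells exposed to compounds and 500 pg/mL final TGF-beta for 18 h at 37 degrees C; unstimulated wells defined full inhibition.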
IL1B secr inh = inflammasome signaling inhibition, IL-1 beta readout | 4.7% of 360,000 active | activity change, % at 57.5 µM | THP-1 LPS/ATP IL-1B secretion, AlphaLISA, 16 h; hits give low values; in the data active = activity change below about -50%; inconclusive = mostly about -30% to -49%; also: % is scaled to controls: 0 for no effect and ±100 for the full control effect
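THP-1 cells pretreated 1 hr with compounds (up to 57.5 uM final), then stimulated with LPS (250 ng/mL final) plus ATP (1.25 mM final); secreted IL-1B measured by AlphaLISA after 16 hr, decreased signal indicating inhibition.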
HepG2 viability = kills HepG2 cells in TGF-b inhibitor counter-screen. Potency, µM (series often up to 46.1 µM), inactives show top-dose activity change, negative = cytotoxicity, actives largely listed as cytotoxic. 0.76% of 410,000 active. HepG2 CAGA-GFP viability, ATP luminescence, 18 h. AID 588856; also: potency is read from the fitted curve at half-maximal effect
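HepG2 CAGA-GFP cells (1000/well, DMEM with 1% FBS) received compound, then TGF-beta at 500 pg/mL final, and were incubated 18 hours at 37 degrees C. Viability was read by CellTiter-Glo luminescence. Media-only wells were set as complete cell-killing and DMSO as no toxicity.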
An asterisk follows results filed as active; ? = inconclusive; nt = no result shown. This is a sample that favours compounds with a hit; in the whole collection about 18% have one here. Unless noted, calls follow the shape of the dose curve; as a rule, active = well fitted curve in the direction sought with a large enough effect; inconclusive = small, poorly fitted or top-dose-only effect, or another doubt; inactive = no such curve, though single readings can be large; an effect the other way counts as inactive or inconclusive.

SMILES	DT40 TDP1 no CPT	TDP1 inh	TDP1 cell CPT	TGFb inhibitor	IL1B secr inh	HepG2 viability
CCN(CC)C(=O)Cn1nnc2sc(-c3ccccc3)cc2c1=O	?	2%	?	-10%	nt	-18%
CCN(CC)CCN1CCn2c3c(c4cc(C)ccc42)CCCC31 (centres undefined)	23µM*	8%	?	15%	?	-32%
CNC(=O)COc1ccccc1C(=O)Nc1ccc2c(c1)oc1ccccc12	?	3%	-29%	3%	-69*	-40%
CC(=O)C(N=Nc1ccccc1)(Sc1nnc(-c2ccccc2)n1-c1ccccc1)C(=O)Nc1ccccc1 (centres undefined)	?	4%	-10%	-11%	-2	-4%
CCC(C(=O)NCc1ccccc1Cl)n1nc(C)c2sc3ccccc3c2c1=O (centres undefined)	?	-3%	18µM*	13%	nt	-1%
Cc1ccc(OCC(=O)Nc2ccccc2C(=O)OCc2cc(=O)n3nc(C4CC4)sc3n2)cc1	10µM*	-4%	7.3µM*	-2%	nt	1%
C=Cn1cc[n+](CC(=O)c2ccc(-c3ccccc3)cc2)c1	2.3µM*	nt	3.3µM*	-8%	?	-12%
Nc1ccc(N2CCCCC2)cc1N1CCCCC1	?	10%	?	10µM*	?	-29%
CCc1ccc2nc(N3CCC(C(=O)O)CC3)sc2c1	-19%	4%	5%	1%	nt	5%
COc1ccc(NS(=O)(=O)c2cc(N)ccc2N2CCCC2)cc1	?	6%	?	18%	-1	-7%
CCC[C@@H]1CCCO[C@@](C(=O)NCc2ccc(S(C)(=O)=O)cc2)(C(F)(F)F)C1	?	9%	29µM*	?	-8	-24%
C[C@H](NC(=O)c1nc[nH]c1C(=O)N[C@H](C)c1ccccc1)C(=O)OC(C)(C)C	?	5%	15µM*	-15%	2	-3%
O=C(Nc1ccncc1)c1cc(S(=O)(=O)N2CCN(c3ccccc3)CC2)ccc1Cl	?	1%	?	3%	-9	-2%
CCOc1ccc(N2C(=O)c3cccnc3C2Nc2ccc(OC)cc2)cc1 (centres undefined)	-8%	9%	-17%	-6%	3	-32%
CC(NC(=S)Nc1ccc(Cl)cc1Cl)C(c1cccs1)N1CCCC1 (centres undefined)	?	6%	?	-22%	-81*	-1%
Cc1cccc(NC(=O)Cn2c(=O)n(CC3CCC(C(=O)NCCc4ccccc4)CC3)c(=O)c3ccccc32)c1C (centres undefined)	-27%	8%	-15%	-7%	nt	0%
CS(=O)(=O)c1ccc(C(=O)OCC(=O)Nc2cccnc2Cl)cc1[N+](=O)[O-]	8.2µM*	0%	6.5µM*	?	-96*	-94%
Cc1cc(C)nc(/N=C(\NC(=O)C(C)(C)C)Nc2ccc(F)cc2)n1	-3%	5%	7%	0%	9	11%
CC(=O)CN1C(=O)NC(c2ccccc2)(c2ccccc2)C1=O	?	nt	0%	-13%	-1	3%
COc1cccc(C(=O)NCCCNc2nc3cc(C)cc(C)c3cc2C#N)c1	26µM*	nt	?	9%	0	-1%
Cc1oc2c(O)c(O)ccc2c(=O)c1-c1cnn(-c2ccccc2)c1	18µM*	-7%	?	-10%	84	-17%
Nc1nc(Cl)cc(-c2ccccc2)n1	-15%	5%	3%	3%	-50*	6%
FC(F)(F)c1ccccc1Cc1c(-c2ccc(Cl)cc2)nc2ccc(Br)cn12	?	nt	?	?	-9	-15%
